PubChem BioAssay AID1159580 (chemical genetic matrix, 2015)
The whole screen tested about 5,500 compounds, of which about 2,000 (36%) were called active. Another 18% or so got no clear call; they are omitted. No stated cut-off is given here; in the data, active means normalized growth mostly below about 0.91 (no sharp cut-off); inconclusive means no clear call, values can overlap the other calls; inactive means mostly above about 0.92. The list shows a part of the results.

Experiment: chemical genetic growth profiling, strain panel (AID 1159580);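 further: tested at 20 µM; growth read once vehicle control cultures reached saturation at 30 °C; 1 = growth at the plate median or of vehicle wells; lower values mean less growth of the strain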
Settings: S. cerevisiae deletion strains, growth OD

Measured: normalized growth

CC1(C)c2ccccc2N(CCC(N)=O)C12C=Cc1c(ccc3ccccc13)O2 (stereo unspecified)
inactive: locus YAR019C, strain CDC15, active compounds read low 0.972 | locus YBL105C, strain PKC1, active compounds read low 0.968 | locus YBR135W, strain CKS1, active compounds read low 0.97 | locus YBR136W, strain MEC1, active compounds read low 0.95 | locus YBR160W, strain CDC28, active compounds read low 0.971 | locus YDL017W, strain CDC7, active compounds read low 0.965 | locus YDL028C, strain MPS1, active compounds read low 0.969 | locus YDL101C, strain DUN1, active compounds read low 0.955 | locus YDL108W, strain KIN28, active compounds read low 0.944 | locus YDL132W, strain cdc53, active compounds read low 0.964 | locus YDL214C, strain PRR2, active compounds read low 0.901 | locus YDR052C, strain DBF4, active compounds read low 0.97 | locus YDR054C, strain cdc34, active compounds read low 0.956 | locus YDR226W, strain ADK1, active compounds read low 0.973 | locus YDR477W, strain SNF1, active compounds read low 0.939 | locus YER123W, strain YCK3, active compounds read low 0.865 | locus YER133W, strain GLC7, active compounds read low 0.927 | locus YFL009W, strain cdc4, active compounds read low 0.979 | locus YFL029C, strain CAK1, active compounds read low 0.964 | locus YFR003C, strain YPI1, active compounds read low 0.959 | locus YFR019W, strain FAB1, active compounds read low 0.943 | locus YFR028C, strain CDC14, active compounds read low 0.981 | locus YGR040W, strain KSS1, active compounds read low 0.92 | locus YGR052W, strain FMP48, active compounds read low 0.968 | locus YGR092W, strain DBF2, active compounds read low 0.906 | locus YHR030C, strain SLT2, active compounds read low 1.04 | locus YHR079C, strain IRE1, active compounds read low 0.973 | locus YHR082C, strain KSP1, active compounds read low 0.97 | locus YHR205W, strain SCH9, active compounds read low 0.956 | locus YIL147C, strain SLN1, active compounds read low 0.971 | locus YJL095W, strain BCK1, active compounds read low 0.975 | locus YJL128C, strain PBS2, active compounds read low 0.907 | locus YJL157C, strain FAR1, active compounds read low 0.896 | locus YJR016C, strain ILV3, active compounds read low 0.969 | locus YJR066W, strain TOR1 (second series), active compounds read low 0.891 | locus YJR066W, strain TOR1, active compounds read low 0.962 | locus YKL048C, strain ELM1, active compounds read low 0.912 | locus YKL067W, strain YNK1, active compounds read low 0.918 | locus YKL101W, strain HSL1, active compounds read low 0.908 | locus YKL193C, strain SDS22, active compounds read low 0.959 | locus YKL203C, strain TOR2, active compounds read low 0.985 | locus YLR113W, strain HOG1, active compounds read low 0.919 | locus YLR133W, strain CKI1, active compounds read low 0.944 | locus YLR403W, strain SFP1, active compounds read low 0.915 | locus YML070W, strain DAK1, active compounds read low 0.883 | locus YMR001C, strain CDC5, active compounds read low 0.966 | locus YMR205C, strain PFK2 (second series), active compounds read low 0.926 | locus YMR277W, strain FCP1, active compounds read low 0.968 | locus YNL006W, strain LST8, active compounds read low 0.986 | locus YNL020C, strain ARK1, active compounds read low 0.915 | locus YNL161W, strain CBK1, active compounds read low 0.966 | locus YNL183C, strain NPR1, active compounds read low 0.989 | locus YNL207W, strain RIO2, active compounds read low 0.96 | locus YNL222W, strain SSU72, active compounds read low 0.962 | locus YNL307C, strain MCK1 (second series), active compounds read low 0.922 | locus YOL078W, strain AVO1, active compounds read low 0.96 | locus YOL136C, strain PFK27, active compounds read low 0.907 | locus YOR061W, strain CKA2, active compounds read low 0.889 | locus YOR119C, strain RIO1, active compounds read low 0.968 | locus YOR231W, strain MKK1, active compounds read low 0.95 | locus YOR329C, strain SCD5, active compounds read low 0.971 | locus YPL031C, strain PHO85, active compounds read low 0.921 | locus YPL153C, strain RAD53, active compounds read low 0.931 | locus YPL204W, strain HRR25, active compounds read low 0.937 | locus YPL209C, strain IPL1, active compounds read low 0.966 | locus YPL256C, strain CLN2, active compounds read low 0.925 | locus YPR025C, strain CCL1, active compounds read low 0.973 | locus YPR106W, strain ISR1, active compounds read low 0.957 | locus YPR111W, strain DBF20, active compounds read low 0.963 | strain NNK1, active compounds read low 0.944 | strain TSCII, active compounds read low 0.97
